According to publication PMC5540273 (PLoS ONE, 2017):

Columns and labels:
Details in all cases: concentration: 1 μM, replicates: in singlicate; n = 1
HIPK2 = test system: HIPK2
HIPK3 = test system: HIPK3
HIPK4 = test system: HIPK4
HPK1 = test system: HPK1
HUNK = test system: HUNK
ICK = test system: ICK
IGF1R = test system: IGF1R
IKK-alpha = test system: T1, IKK-alpha
T1 construct: gene CHUK

IKK-beta = test system: T2, IKK-beta
T2 construct: gene IKBKB

IKK-epsilon = test system: T3, IKK-epsilon
T3 construct: gene IKBKE

INSRR = test system: INSRR
INSR = test system: INSR
IRAK1 = test system: IRAK1
IRAK3 = test system: IRAK3
IRAK4 = test system: IRAK4
ITK = test system: ITK
[1] = test system: JAK1(JH1domain-catalytic)
[2] = test system: JAK1(JH2domain-pseudokinase)
[3] = test system: JAK2(JH1domain-catalytic)
[4] = test system: JAK3(JH1domain-catalytic)
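Note: KINOMEscan kinase panel screen.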

Structure (SMILES)	%Inh (HIPK2) [%]	%Inh (HIPK3) [%]	%Inh (HIPK4) [%]	%Inh (HPK1) [%]	%Inh (HUNK) [%]	%Inh (ICK) [%]	%Inh (IGF1R) [%]	%Inh (IKK-alpha) [%]	%Inh (IKK-beta) [%]	%Inh (IKK-epsilon) [%]	%Inh (INSRR) [%]	%Inh (INSR) [%]	%Inh (IRAK1) [%]	%Inh (IRAK3) [%]	%Inh (IRAK4) [%]	%Inh (ITK) [%]	%Inh [1] [%]	%Inh [2] [%]	%Inh [3] [%]	%Inh [4] [%]
Cc1ccc(C)c(NC(=O)NCCNc2ccnc(Nc3ccc(F)cc3)n2)c1 [GSK1379878]	0	0	0	28	0	0	0	0	0	9	0	0	0	0	0	0	0	0	1	0
Cn1ccc2ncnc(Nc3ccc(Oc4cccc(Cl)c4)c(Cl)c3)c21	37	22	3	2	0	12	0	3	7	11	0	16	27	6	27	23	16	0	15	4
CCc1nc(-c2cccc(N(C)S(=O)(=O)c3ccccc3)c2)c(-c2ccnc(Nc3ccc(N4CCN(C(C)=O)CC4)nc3)n2)s1 [GSK1645895]	0	17	0	35	0	13	0	0	1	39	0	20	11	0	13	0	15	21	0	0
O=C(NCCCN1CCCC1=O)c1cnc(NCc2cc(Cl)ccc2Cl)nc1NC1CCNCC1	0	0	13	20	0	0	0	0	0	0	13	0	37	0	2	0	1	4	33	0
Fc1cccc(COc2ccc(Nc3ncnc4cc[nH]c34)cc2Cl)c1	27	40	9	0	8	5	5	5	23	39	0	0	6	0	4	13	0	36	19	0
COc1ccc(NC(=O)c2ccc(-c3cc(-c4nnc(C)o4)ccc3C)cc2)cc1 [GW595885]	0	10	0	24	3	4	0	25	24	0	0	0	37	0	16	6	9	0	12	0
N#Cc1ccc(Oc2ccc(Nc3ncnc4cc[nH]c34)cc2Cl)cc1	32	10	4	0	1	0	0	2	17	12	0	0	16	3	13	9	12	25	19	4
Nc1nc(-c2cccnc2)c(-c2ccnc3ccccc23)s1 [GW684083]	0	0	0	28	0	0	13	20	0	21	0	2	42	16	1	15	6	0	0	0
Nc1n[nH]c2nnc(-c3ccccc3)cc12 [SB-517389]	55	83	0	35	32	6	0	6	23	22	0	0	22	0	25	13	13	8	42	0
C[C@H]1CC[C@@H](C(=O)Nc2ccccc2)CN1c1cc(-c2ccc3c(N)n[nH]c3c2)nc(N)n1 [GSK2283293]	0	0	0	37	0	0	15	7	0	8	0	0	0	16	0	17	0	0	0	0
CN1c2ccc(-c3ccc(C(=O)NCCO)cc3)cc2-c2[nH]ncc2S1(=O)=O	52	39	16	22	0	0	7	0	0	31	0	0	14	44	0	12	5	35	13	97.2
